# Compound activity as filed in PubChem.
# This is a sample that favours compounds with a hit; in the whole collection about 0.92% have one here.
# AMA1 RON2 block – disrupts binding of P. falciparum AMA1 to RON2; AID 720542; Potency, µM (series often up to 58.2 µM), for inactives: at the highest dose activity change, negative = inhibition, hits mostly inhibitors; 360,000 tested, 0.2% active; AlphaScreen AMA1-biotinylated RON2 peptide binding;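 note: potency is the fitted concentration of half-maximal effect; 0% = vehicle wells and -100% = peptide control; nearly all actives have a fitted effect of over 45% in size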
#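 AMA1 (3D7) with his tag at 25 nM final met compounds first, then biotinylated RON2 peptide at 25 nM; detection used donor plus acceptor beads, 10 µg/mL apiece, read by AlphaScreen after 30 min at room temperature.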
# RE007 growth inh – less growth of the S. pombe RE007 Vpr strain; Potency, µM (series often up to 92.2 µM), for the others: at the top dose activity change, negative = less growth, most hits filed as inhibitors; 360,000 tested, 0.21% active; AID 651644; S. pombe RE007 Vpr strain, BacTiter-Glo ATP luminescence, 24 h; active = well fitted falling curve with a large enough effect; inconclusive = small, poorly fitted or top-dose-only effect; inactive = no such curve, though single readings can be large or run the other way; note: potency is the fitted concentration of half-maximal effect; % is set by controls: 0 for no effect and ±100 for the full control effect; nearly all actives have a fitted effect of over 50% in size
#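 Fission yeast RE007 carrying one integrated HIV-1 vpr copy, seeded at OD 0.01 in PMG+AL medium with 23 nL pinned compound. Grown 24 h at 30 degrees; viability read by BacTiter-Glo luminescence after 5 min.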
# Tb PYK inh – inhibitors of Trypanosoma brucei pyruvate kinase | Q57TT1 | TbPYK enzyme, Kinase-Glo Plus ATP luminescence, 45 min | Potency, µM (highest dose often 76.8 µM), inactives show top-dose activity, negative = inhibition, usual class: inhibitors | 410,000 tested, 0.12% active; note: potency is the fitted concentration of half-maximal effect; % is set by controls: 0 for no effect and ±100 for the full control effect; nearly all actives have a fitted effect of over 50% in size
#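 Luminescent Kinase-Glo Plus end-point after 45 min room-temperature reaction of T. brucei pyruvate kinase started with 130 uM ADP (final). Buffer TEA 50 mM pH 7.2 with KCl, MgCl2, BSA, Tween-20; titration-based qHTS with fitted concentration-effect curves.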
# LmPK inh – blocks Leishmania mexicana pyruvate kinase activity | Q27686 | purified LmPK, Kinase-Glo ATP luminescence, 1 h | Potency, µM (series often up to 57.5 µM), inactives show at the highest dose activity change, negative = inhibition, most hits filed as inhibitors | 290,000 tested, 0.37% active; note: potency is the fitted concentration of half-maximal effect; % is set by controls: 0 for no effect and ±100 for the full control effect
# Target sequence (Q27686 whole entry, looked up): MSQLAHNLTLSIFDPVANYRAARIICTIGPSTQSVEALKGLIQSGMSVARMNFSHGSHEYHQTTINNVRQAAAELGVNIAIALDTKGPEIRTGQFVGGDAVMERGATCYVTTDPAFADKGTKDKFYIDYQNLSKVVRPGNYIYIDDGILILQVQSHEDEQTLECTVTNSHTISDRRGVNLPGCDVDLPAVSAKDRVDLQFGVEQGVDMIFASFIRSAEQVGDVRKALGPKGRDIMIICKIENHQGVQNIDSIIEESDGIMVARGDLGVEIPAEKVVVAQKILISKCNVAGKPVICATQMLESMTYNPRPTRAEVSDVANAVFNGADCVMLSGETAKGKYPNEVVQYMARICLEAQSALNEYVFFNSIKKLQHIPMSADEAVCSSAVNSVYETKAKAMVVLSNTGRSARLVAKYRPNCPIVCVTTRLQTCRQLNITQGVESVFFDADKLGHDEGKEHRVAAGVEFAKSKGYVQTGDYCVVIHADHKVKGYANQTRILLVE
#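 0.1 nM LmPK, 0.5 mM PEP, 0.1 mM ADP; 50 mM imidazole pH 7.2, 7 mM MgCl2, 50 mM KCl; 1 h RT. Kinase-Glo luminescence readout, normalized to no-enzyme (full inhibition) and uninhibited wells.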
# NS1 function inh – inhibitors of influenza NS1 protein function. Potency, µM (series often up to 46.1 µM), without a hit: top-dose activity, positive = more growth. 270,000 tested, 0.4% active. AID 2326; calls by dose curve; note: potency is the fitted concentration of half-maximal effect; actives are rising curves; nearly all actives have a fitted effect of over 50% in size
#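 In this qHTS, NS1 from influenza A is expressed in budding yeast, where it slows growth. Cells are switched from glucose to 2% galactose medium (pH 6.0, -URA), treated with compound, and growth recovery is read at OD600.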
# Flu NS1 inh – influenza NS1 function inhibition validation | shares compounds with NS1 function inh | influenza NS1 function cell assay, 15-point titration | activity change, negative = inhibition, % at 32.9 µM | 1,400 tested, under 10 active | AID 492980; calls by dose curve; note: 0% is about no effect
# PR8 titer – influenza NS1 inhibitors: inhibition of influenza A/PR/8/34 replication | shares compounds with NS1 function inh | 95 tested, 30% active | MDCK infected influenza A/PR/8/34, virus titer TCID50; active compounds read low | virus titer (log TCID50), log10 TCID50 at 5 µM; call rule not given here
# * = called active by the depositor; ? = inconclusive; / = not tested or not shown; [ ] = remark or other dose. Unless noted, calls come from the whole dose curve; as a rule, active = well fitted curve in the direction sought with a large enough effect; inconclusive = small, poorly fitted or top-dose-only effect, or another doubt; inactive = no such curve, though single readings can be large; an effect the other way counts as inactive or inconclusive.
SMILES,AMA1 RON2 block,RE007 growth inh,Tb PYK inh,LmPK inh,NS1 function inh,Flu NS1 inh,others
CN1CCN(CCCNC(=O)c2ccc3c(c2)N(Cc2ccc(F)cc2)CCS3)CC1,-11%,-5%,7%,-2%,2.8µM*,-5,
COc1ccc(-c2csc(Nc3ccc(S(=O)(=O)Nc4cc(OC)nc(OC)n4)cc3)n2)cc1,-10%,-9%,-11%,7%,13µM*,20,PR8 titer=8
COc1ccccc1N(CC(=O)Nc1cccc(C(F)(F)F)c1)S(C)(=O)=O,2%,2%,-4%,6%,2%,/,
N[C@@H](Cc1cc(I)c(O)c(I)c1)C(=O)O,-10%,2%[18.4 µM],1%,-1%,2%,/,
Cc1ccc(-n2nc3c(c2NC(=O)/C=C\c2ccc4c(c2)OCO4)CSC3)cc1,9%,-3%,-7%,0%,16µM*,-16,
Nc1ccc2nc(SCC(=O)Nc3ccc(N4CCOCC4)c(Cl)c3)sc2c1,-21%,-16%,-10%,0%,10µM*,-6,
c1ccc(Sc2ccccn2)cc1,-8%,-24%,-2%,/,/,/,
CCOC(=O)C1Nc2ccc(Br)cc2C2C=CCC12 (stereo unspecified),-20%,9%,?,-4%,13%,/,
COC(=O)[C@H]1C[C@@H]1[C@H](NC(=O)[C@H]1C[C@@H]1[C@H](NC(=O)OCc1ccccc1)c1ccccc1)c1ccccc1,6%,-9%,2%,3%,10µM*,-5,
Cc1cccc(C)c1NC(=O)CSc1nnc(-c2ccco2)c(-c2ccco2)n1,-20%,8%,?,13%,?,/,
CCOc1ccccc1-c1c2cc(O)c(=O)cc-2oc2cc(O)c(O)cc12,?,?,?,-15%,?,/,
N#Cc1c(Cl)nc(SCc2ccccc2)nc1-c1ccccc1,/,/,/,7%,?,-16,
CCn1c(-c2cccnc2)n[nH]c1=S,-12%,5%,?,-5%,11%,/,
O=C1c2ccccc2-c2onc3ccc(N4CCCC4)c1c23,?,?,-6%,-26%,/,/,
CC(C)CC(C(=O)Nc1oc(-c2ccco2)c(-c2ccco2)c1C#N)N1C(=O)c2ccccc2C1=O (stereo unspecified),16%,17%,-2%,5%,10µM*,-11,PR8 titer=8
CC(=O)c1c(C)[nH]c(C(=O)OCC(=O)N2CCc3ccccc32)c1C,0%,1%,-1%,0%,4.5µM*,14,
Cn1c(/N=C/c2c(O)ccc3ccccc23)nc2ccccc21,-5%,-10%,-6%,-20%,11µM*,?,
Cn1cccc1/C=N/N1CCN(c2ccccn2)CC1,-4%,-16%,-2%,0%,?,-22,
O=C(O)/C=C/c1nc(-c2ccccc2)n2ccccc12,19%,-8%,-3%,5%,?,-1,
COc1cc(C(C(=O)NC2CCCCC2)N(C(=O)c2snc(C(N)=O)c2N)c2ccc(C)cc2)ccc1O (stereo unspecified),-5%,1%,-9%,0%,?,-14,
COc1ccc(/C=N/NC(=O)CCc2c(C)n[nH]c2C)cc1OC,0%,-12%,-15%,8%,5.6µM*,19,
CC1(C)N=C(N)N=C(N)N1c1cccc(CSc2ccccc2)c1,/,/,/,/,8%,/,
CC1CC(C)CN(S(=O)(=O)N2CCCC(C(=O)NCc3ccccc3Cl)C2)C1 (stereo unspecified),9%,3%,1%,4%,?,-15,PR8 titer=8
